Values joined by “and” are separate entries in the source; they are usually repeats but may differ in a detail not shown here. Equal entries are not always repeated. Results filed as inconclusive are left out. Active and inactive are the calls of the source. How the source made its calls, unless noted: active means hit-call score of the fitted dose curve at least 0.9, where 1 is the maximum; inactive means score below 0.9.
System: not listed separately
Test: UKN2_HCS_IMR90_cell_viability: Viability Assessment in the University of Konstanz (UKN) Leist Lab Neural Crest Cell Migration Assay in human induced IMR90 Pluripotent Stem Cells (UKN2) (AID 2284233);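 further: viability of neural crest cells differentiated from IMR90 iPSC measured by calcein-AM fluorescence imaging; cells exposed to compound for 24 h after a 24 h migration phase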
Details: not given
How it was run: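 cMINC format, iPSC-derived neural crest (IMR90); 24 h migration (EGF/FGF, N2-S), then 24 h toxicant. Calcein-AM/H-33342 stain 30 min; fluorescence intensity by HCS; DMSO-normalised, bidirectional fitting.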

| Compound | outcome |
| --- | --- |
| CC(C)c1c(C(=O)Nc2ccccc2)c(-c2ccccc2)c(-c2ccc(F)cc2)n1CC[C@@H](O)C[C@@H](O)CC(=O)O | inactive |
| O=C(CCCN1CCC(O)(c2ccc(Cl)cc2)CC1)c1ccc(F)cc1 | inactive |
| Nc1ccn([C@@H]2O[C@H](CO)[C@@H](O)C2O)c(=O)n1 (stereo not given in full) | inactive |

System: not listed separately
Test: CCTE_Mundy_HCI_Cortical_NOG_NeuronCount: CCTE's Neurite Outgrowth Assay in rat cortical cells for Neuron Count, Mundy Lab (AID 2284236; active means hit-call score of the fitted dose curve at least 0.9, where 1 is the maximum;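 further: neurons counted by imaging betaIII-tubulin and Hoechst stained cortical cells; cells exposed to compound for about 48 hours before fixation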)
Details: not given
How it was run: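 Read-out: neuron number by high-content imaging of betaIII-tubulin (Alexa Fluor-488) and Hoechst-labelled rat primary cortical cells.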

| Compound | outcome | AC50 |
| --- | --- | --- |
| CC(=O)Nc1ccc(O)cc1 | inactive |  |
| CC(C)c1c(C(=O)Nc2ccccc2)c(-c2ccccc2)c(-c2ccc(F)cc2)n1CC[C@@H](O)C[C@@H](O)CC(=O)O |  | 7.8 µM (active) |
| O=C(CCCN1CCC(O)(c2ccc(Cl)cc2)CC1)c1ccc(F)cc1 | inactive |  |
| CN(Cc1cnc2nc(N)nc(N)c2n1)c1ccc(C(=O)N[C@@H](CCC(=O)O)C(=O)O)cc1 | inactive |  |
| O=C1NS(=O)(=O)c2ccccc21 | inactive |  |
| Nc1ccn([C@@H]2O[C@H](CO)[C@@H](O)C2O)c(=O)n1 (stereo not given in full) |  | 2.74 µM (active) |

System: not listed separately
Test: CCTE_Mundy_HCI_Cortical_NOG_BPCount: CCTE's Neurite Outgrowth Assay in rat cortical cells for Branch Point Count, Mundy Lab (AID 2284237);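 on AC50: branch points counted about two days after chemical exposure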
Details: not given
How it was run: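 Measured 50.33 h after dosing, this morphology endpoint uses rat primary cortical cultures labelled for betaIII-tubulin. Branch points are quantified by high-content imaging, with DMSO as negative control and baseline.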

| Compound | AC50 | outcome |
| --- | --- | --- |
| CC(C)c1c(C(=O)Nc2ccccc2)c(-c2ccccc2)c(-c2ccc(F)cc2)n1CC[C@@H](O)C[C@@H](O)CC(=O)O | 0.0896 µM (active) |  |
| CN(Cc1cnc2nc(N)nc(N)c2n1)c1ccc(C(=O)N[C@@H](CCC(=O)O)C(=O)O)cc1 |  | inactive |
| O=C1NS(=O)(=O)c2ccccc21 |  | inactive |

Read-out: Collagen I, COL1A1 (gene 1277)
Test: BSK_MyoF_CollagenI: BioMAP Diversity Plus: MyoF Assay for Collagen I Biomarker Activity (AID 2284238)
Details: primary human lung fibroblasts
How it was run: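 Multiplexed primary human lung fibroblast system; Collagen I measured by ELISA at 24 h post-dose. Increases are referenced to DMSO.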

| Compound | outcome | AC50 |
| --- | --- | --- |
| O=P(O)(O)CCC(F)(F)C(F)(F)C(F)(F)C(F)(F)C(F)(F)C(F)(F)F | inactive |  |
| O=S(=O)(O)C(F)(F)C(F)(F)C(F)(F)C(F)(F)C(F)(F)C(F)(F)C(F)(F)C(F)(F)C(F)(F)C(F)(F)F | inactive |  |
| O=C(O)CCC(F)(F)C(F)(F)C(F)(F)C(F)(F)C(F)(F)F | inactive |  |
| Clc1ccc(Nc2nnc(Cc3ccncc3)c3ccccc23)cc1 | inactive |  |
| CC[N+](CC)(CC)Cc1ccccc1 | inactive |  |
| CC(C)(C)c1ccc(O)c(O)c1 |  | 27.4 µM (active) |
| O=P(O)(O)CCC(F)(F)C(F)(F)C(F)(F)C(F)(F)C(F)(F)C(F)(F)C(F)(F)C(F)(F)F | inactive |  |
| C=CC(=O)OCCC(F)(F)C(F)(F)C(F)(F)C(F)(F)C(F)(F)C(F)(F)C(F)(F)C(F)(F)F | inactive |  |
| CN(CCO)S(=O)(=O)C(F)(F)C(F)(F)C(F)(F)C(F)(F)C(F)(F)C(F)(F)C(F)(F)C(F)(F)F |  | 1.82 µM (active) and 2.36 µM (active) |
| OCC(F)(F)C(F)(F)C(F)(F)C(F)(F)C(F)(F)C(F)(F)C(F)(F)C(F)(F)C(F)(F)C(F)(F)C(F)(F)F | inactive |  |
| CN(Cc1cnc2nc(N)nc(N)c2n1)c1ccc(C(=O)N[C@@H](CCC(=O)O)C(=O)O)cc1 | inactive |  |
| Oc1cc2ccccc2cc1O | inactive |  |
| O=C(CC(=O)C(F)(F)C(F)(F)C(F)(F)F)c1cccs1 |  | 17.8 µM (active) and 7.76 µM (active) |
| CC1=NN(c2ccccc2)C(=O)C1 | inactive |  |
| CCCCC(CC)C(=O)OCCOCCOCCOCCOC(=O)C(CC)CCCC (stereo not given) | inactive |  |
| O=C(O)CCC(F)(F)C(F)(F)C(F)(F)C(F)(F)C(F)(F)C(F)(F)F | inactive |  |
| O=C(O)C(F)(F)OC(F)(F)C(F)(F)OC(F)(F)C(F)(F)OC(F)(F)C(F)(F)C(F)(F)C(F)(F)F |  | 9.61 µM (active) and 5.9 µM (active) |
| Cc1ccc(C(=O)c2ccccc2)cc1 | inactive |  |
